Source: PubChem BioAssay (NCATS)
Where “and” joins values, the source holds several entries; their conditions need not be identical. Equal values may be shown once. Records with an inconclusive call do not appear. Some compounds were tested as several samples or in several runs, with calls that do not always agree. Calls of active or inactive are those of the source. Calls come from the whole dose curve; as a rule, active = well fitted curve in the direction sought with a large enough effect; inconclusive = small, poorly fitted or top-dose-only effect, or another doubt; inactive = no such curve, though single readings can be large; an effect the other way counts as inactive or inconclusive.

Tests used:
SC27B = experiment: qHTS profiling for inhibitors of Plasmodium falciparum proliferation (AID 504749); note: nearly all actives have a fitted effect of over 60% in size; conditions: P. falciparum in erythrocytes, SYBR Green DNA, 72 h; series mostly up to 28.7 µM
How it was run: (§1)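 Readout was DNA-dye fluorescence from lysed cultures, ex 485/em 535 nm. Parasitized red cells had grown 72 h with compound; data scaled between 0.29 uM artemisinin and DMSO wells and corrected using vehicle-only plates.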

TAB109 = experiment: as above; conditions: P. falciparum in erythrocytes, SYBR Green DNA, 72 h; series mostly up to 28.7 µM
How it was run: as §1

TAB113 = experiment: as above; conditions: P. falciparum in erythrocytes, SYBR Green DNA, 72 h; series mostly up to 28.7 µM
How it was run: as §1

TAB165 = experiment: as above; conditions: P. falciparum in erythrocytes, SYBR Green DNA, 72 h; series mostly up to 28.7 µM
How it was run: as §1

W2 = experiment: as above; conditions: P. falciparum in erythrocytes, SYBR Green DNA, 72 h; series mostly up to 28.7 µM
How it was run: as §1

CRL-7250 = normal cell line; experiment: Cytotoxic Profiling of Annotated Libraries Using Quantitative High-Throughput Screening (AID 1296008); conditions: Five cell lines viability, CellTiter-Glo ATP luminescence, 48-72 h; max response: stronger effect = lower value; note: nearly all actives have a fitted effect of over 60% in size; for max response: % is set by controls: 0 for no effect and ±100 for the full control effect
How it was run: (§2)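 Cells exposed to compounds for 48 or 72 hr at 37 degrees Celsius. Viability read as ATP-coupled luminescence with CellTiter-Glo after 10 min at room temperature.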

HEK293 = experiment: as above; conditions: Five cell lines viability, CellTiter-Glo ATP luminescence, 48-72 h; max response: stronger effect = lower value
How it was run: as §2

HaCat [1] = experiment: as above; conditions: Five cell lines viability, CellTiter-Glo ATP luminescence, 48-72 h; max response: stronger effect = lower value
How it was run: as §2

KB-3-1 = experiment: as above; conditions: Five cell lines viability, CellTiter-Glo ATP luminescence, 48-72 h; max response: stronger effect = lower value
How it was run: as §2

NIH3T3 [2] = experiment: as above; conditions: Five cell lines viability, CellTiter-Glo ATP luminescence, 48-72 h; max response: stronger effect = lower value
How it was run: as §2

MCC-13 = experiment: qHTS assay to identify novel small-molecules to repurpose for Merkel cell carcinoma treatment (AID 1296009); conditions: MCC and control cell lines, CellTiter-Glo viability, 72 h; series mostly up to 46 µM; note: nearly all actives have a fitted effect of over 60% in size
How it was run: (§3)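 Cells were incubated with compound for 72 hr at 37 degree celsius before CellTiter-Glo addition. Luminescence was normalized with no-cell wells as full cytotoxicity and DMSO as baseline.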

MCC-26 = experiment: as above; conditions: MCC and control cell lines, CellTiter-Glo viability, 72 h; series mostly up to 46 µM
How it was run: as §3

MKL-1 = experiment: as above; conditions: MCC and control cell lines, CellTiter-Glo viability, 72 h; series mostly up to 46 µM
How it was run: as §3

MKL-2 = experiment: as above; conditions: MCC and control cell lines, CellTiter-Glo viability, 72 h; series mostly up to 46 µM
How it was run: as §3

NIH3T3 [3] = experiment: as above; conditions: MCC and control cell lines, CellTiter-Glo viability, 72 h; at 44.8 µM (top of the series) unless noted
How it was run: as §3

UISO = experiment: as above; conditions: MCC and control cell lines, CellTiter-Glo viability, 72 h; series mostly up to 46 µM
How it was run: as §3

WaGa = experiment: as above; conditions: MCC and control cell lines, CellTiter-Glo viability, 72 h; series mostly up to 46 µM
How it was run: as §3

C33A = experiment: Primary qHTS to identify gynecologic anti-cancer compounds using libraries of approved drugs and bioactive compounds (AID 1345084); conditions: Gynecologic cancer cell panel viability, ATPlite luminescence, 48 h; series mostly up to 57.5 µM; note: nearly all actives have a fitted effect of over 55% in size
How it was run: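 Cytotoxicity screen measuring ATP content by luciferase luminescence. Each compound is applied at five concentrations for 48 h at 37 C with 5% CO2.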

HACAT [4] = experiment: qHTS assay to identify novel small-molecules to repurpose for Merkel cell carcinoma treatment (AID 1296009); conditions: MCC and control cell lines, CellTiter-Glo viability, 72 h; at 44.8 µM (top of the series) unless noted; note: nearly all actives have a fitted effect of over 60% in size
How it was run: as §3
Potency is the fitted concentration of half-maximal effect.

Cc1[nH]c(=O)c(C#N)cc1-c1ccc2nccn2c1
inactive: Potency (SC27B) | Potency (TAB109) | Potency (TAB113) | Potency (TAB165) | Potency (W2) | max response (CRL-7250) 0.18% | outcome (CRL-7250) | max response (HEK293) 3.47% | max response (HaCat [1]) -13.2% and -27.6% | max response (KB-3-1) -3.5% and -14.6% | max response (NIH3T3 [2]) -20.6% | outcome (NIH3T3 [2]) | Potency (MCC-13) | Potency (MCC-26) | Potency (MKL-1) | Potency (MKL-2) | outcome (NIH3T3 [3]) | Potency (UISO) | Potency (WaGa) | Potency (C33A)

CCOC(=O)C1=C[C@]2(CC)CCCN3CCc4c(n1c1ccccc41)[C@@H]32
active: Potency (SC27B) 12.6 µM | Potency (TAB109) 10 µM | Potency (TAB165) 12.6 µM
inactive: max response (CRL-7250) 1.21% | outcome (CRL-7250) | max response (HaCat [1]) -26.7% and -18% | max response (KB-3-1) 2.59% and -10.9% | max response (NIH3T3 [2]) -12.6% | Potency (MCC-13) | Potency (MCC-26) | Potency (MKL-1) | Potency (UISO) | Potency (WaGa) | Potency (C33A)

C[C@@H]1CN(Cc2ccc(F)cc2)[C@@H](C)CN1C(=O)c1cc2c(C(=O)C(=O)N(C)C)cn(C)c2cc1Cl
inactive: max response (CRL-7250) 4.08% | outcome (CRL-7250) | max response (HaCat [1]) -4.64% | outcome (HaCat [1]) | max response (KB-3-1) 6.97% and -3.16% | max response (NIH3T3 [2]) 1.1% | outcome (NIH3T3 [2]) | outcome (HACAT [4]) | Potency (MCC-13) | Potency (MCC-26) | Potency (MKL-1) | Potency (MKL-2) | outcome (NIH3T3 [3]) | Potency (UISO) | Potency (C33A)

COc1cc(Nc2ncc3c(n2)-c2ccc(Cl)cc2C(c2c(F)cccc2OC)=NC3)ccc1C(=O)O
active: Potency (CRL-7250) 20.6 µM | Potency (HEK293) 23.1 µM | Potency (HaCat [1]) 16.4 µM and 833 nM | Potency (KB-3-1) 2.09 µM | Potency (NIH3T3 [2]) 7.43 µM | Potency (WaGa) 0.148 µM
inactive: max response (HEK293) -33.7% | Potency (MCC-26) | Potency (MKL-2) | Potency (UISO)
28.2 µM (active) and inactive: Potency (C33A)

CNC[C@H](O)c1cccc(O)c1
inactive: Potency (SC27B) | Potency (TAB109) | Potency (TAB113) | Potency (TAB165) | max response (CRL-7250) -1.79% and -10.1% | max response (HEK293) 1.65% and -9.71% | max response (HaCat [1]) -21.3% | outcome (HaCat [1]) | max response (KB-3-1) 3.69% | outcome (KB-3-1) | max response (NIH3T3 [2]) 3.51% | outcome (NIH3T3 [2]) | outcome (HACAT [4]) | Potency (MCC-13) | Potency (MCC-26) | Potency (MKL-1) | Potency (MKL-2) | outcome (NIH3T3 [3]) | Potency (UISO) | Potency (WaGa) | Potency (C33A)
